# Measured values from PubChem BioAssay.
# The source made the active and inactive calls.
# Legend:
# [1] = system: Plasmodium falciparum Sir2 (PF13_0152, Sir2A); assay: Plasmodium falciparum Sir2A binding compounds – biochemical, small-molecule microarray, 635 nm fluorescence, primary screen (AID 1098); conditions: fluorescence 635 nm, higher = more signal;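 further: score merges spot fluorescence intensity with its signal-to-noise ratio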
# [2] = probe aDKK1 binding to arrayed compounds – biochemical, biotinylated probe, 635/667 nm fluorescence, primary screen (AID 1099); conditions: small-molecule microarray, higher = more signal;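 further: score merges 667nm spot fluorescence with signal to noise across triplicate slides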
# [3] = probe aCHRDL2 binding to arrayed compounds – biochemical, biotinylated probe, 635/667 nm fluorescence, primary screen (AID 1100); conditions: small-molecule microarray, higher = more signal
# [4] = change in splice reporter luminescence, either direction, cell-based, HEK293, spliceosome inhibition project, primary screen (AID 1101); conditions: HEK293 splicing luciferase reporter, 24 h, higher = more signal, called active from +8 up or from −8 down;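 further: HEK293 cells carrying a splicing-competent luciferase reporter gene; test concentration not given here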
# [5] = target: Fibroblast growth factor 10 (Homo sapiens) (UniProt O15520); assay: compounds binding fibroblast growth factor 10 – biochemical, small-molecule microarray, 635 nm fluorescence, primary screen (AID 1102); conditions: FGF10 binding, fluorescence 635 nm, higher = more signal
# [6] = system: glycogen synthase kinase-3 (GSK3A per assay name; protocol says GSK3B); assay: compounds binding glycogen synthase kinase-3 – biochemical, small-molecule microarray, 635 nm fluorescence, GSK3A, primary screen (AID 1103); conditions: fluorescence 635 nm, higher = more signal; further: the record names both GSK3A and GSK3B
# [7] = target: Epidermal growth factor receptor (Homo sapiens) (UniProt P00533); assay: compounds binding epidermal growth factor receptor – biochemical, small-molecule microarray, 635 nm fluorescence, primary screen (AID 1104); conditions: EGFR binding, higher = more signal;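 further: score merges 667 nm emission intensity with spot signal to noise over triplicate slides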
# [8] = target: Follistatin-related protein 3 (Homo sapiens) (UniProt O95633); assay: compounds binding follistatin-related protein 3 – biochemical, small-molecule microarray, 635 nm fluorescence, primary screen (AID 1105); conditions: FSTL3 binding, higher = more signal;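 further: score merges emission near 667 nm and signal to noise per printed spot across three slides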
# [9] = target: Dickkopf-related protein 1 (Homo sapiens) (UniProt O94907); assay: small molecules binding DKK1 protein – biochemical, small-molecule microarray, 635 nm fluorescence scan, primary screen (AID 1106); conditions: higher = more signal;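 further: score merges emission near 667 nm with signal to noise over three replicate slides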
# [10] = system: Inhibin beta A chain (activin A); assay: small molecules binding activin A – biochemical, small-molecule microarray, 635 nm fluorescence scan, primary screen (AID 1107); conditions: INHBA, higher = more signal;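 further: mouse activin A protein probed at 4.33 µg/mL on printed slides; score merges bound-protein fluorescence near 667 nm with spot signal-to-noise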
# [11] = system: Human papillomavirus type 1a protein E7 (residues 44-93); assay: small molecules binding HPV E7 44-93 – biochemical, small-molecule microarray, residues 44-93, 635 nm fluorescence, primary screen (AID 1108); conditions: fluorescence 635 nm, higher = more signal;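 further: E7 fragment applied at 1 µg/mL in TBST for 1 h at 4 C; score combines spot fluorescence with its signal to noise ratio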
# [12] = hepatitis C replication reporter changes, two-sided – Huh7 cells, luciferase reporter, HCV replication inhibitor project, primary screen (AID 1109); conditions: Huh7 HCV replicon luciferase reporter, 48 h; higher = more signal;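 further: huh7 hepatoma cells harbouring a luciferase neomycin HCV replicon reporter; luciferase luminescence as measure of HCV replicon replication; test concentration not given here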
# [13] = target: Left-right determination factor 2 (Homo sapiens) (UniProt O00292); assay: small molecules binding LEFTY2 protein – biochemical, small-molecule microarray, 635 nm fluorescence scan, primary screen (AID 1110); conditions: higher = more signal
# [14] = target: Calmodulin-1 (Homo sapiens) (UniProt P0DP23); assay: small molecules binding calmodulin-1 with EGTA – biochemical, small-molecule microarray, Cy5-labelled CALM1, profiling panel (AID 1111); conditions: Cy5-CALM1 binding fluorescence, higher = more signal;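 further: labelled calmodulin applied in Tris saline Tween buffer holding calcium plus EGTA and DTT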
# [15] = target: Calmodulin-1 (Homo sapiens) (UniProt P0DP23); assay: small molecules binding Ca-loaded calmodulin-1 – biochemical, small-molecule microarray, Cy5-labelled CALM1, plus calcium, artefact control for SMM control-protein annotation, profiling panel (AID 1112); conditions: Cy5-CALM1 binding fluorescence, higher = more signal;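 further: score merges spot fluorescence with signal to noise from triplicate slides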
# [16] = probe aWnt5a binding to arrayed compounds – biochemical, biotinylated probe, 635/667 nm fluorescence, primary screen (AID 1113); conditions: small-molecule microarray, higher = more signal;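 further: score merges 667 nm fluorescence intensity with signal-to-noise per printed feature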
# [17] = probe aShh binding to arrayed compounds – biochemical, biotinylated probe, 635/667 nm fluorescence, primary screen (AID 1114); conditions: small-molecule microarray, higher = more signal;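 further: probe is biotin-labelled aShh protein from a stem cell growth factor screen; measures binding of labelled protein to compounds printed on the slide; score merges feature fluorescence at 667 nm with signal-to-noise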
# [18] = probe aNog binding to arrayed compounds – biochemical, biotinylated probe, 635/667 nm fluorescence, primary screen (AID 1115); conditions: small-molecule microarray, higher = more signal;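 further: probe is biotinylated aNog protein used at 0.15 µg/mL for 1 h at 4 C; z-score combines 667 nm fluorescence of each spot with its signal to noise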
# [19] = target: Torsin-1A-interacting protein 1 (Homo sapiens) (UniProt Q5JTV8); assay: compound microarray binding of lysate hLAP1 – cell lysate, small-molecule microarray, COS7 lysate, 635/667 nm fluorescence, primary screen (AID 1116); conditions: 635 nm fluorescence, higher = more signal
# [20] = target: Alpha-bungarotoxin (Bungarus multicinctus) (UniProt P60615); assay: compounds binding labelled alpha-BTX control protein – biochemical, small-molecule microarray, Alexa647 label, 635/667 nm fluorescence, artefact control for SMM control protein annotation, profiling panel (AID 1117); conditions: alpha-BTX-A647 binding fluorescence, higher = more signal
# Alpha-bungarotoxin (Bungarus multicinctus), sequence (P60615 whole entry, looked up): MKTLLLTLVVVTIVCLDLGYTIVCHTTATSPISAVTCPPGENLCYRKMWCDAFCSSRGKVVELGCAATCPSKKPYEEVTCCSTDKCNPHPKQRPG
# Epidermal growth factor receptor (Homo sapiens), sequence (P00533 whole entry, looked up): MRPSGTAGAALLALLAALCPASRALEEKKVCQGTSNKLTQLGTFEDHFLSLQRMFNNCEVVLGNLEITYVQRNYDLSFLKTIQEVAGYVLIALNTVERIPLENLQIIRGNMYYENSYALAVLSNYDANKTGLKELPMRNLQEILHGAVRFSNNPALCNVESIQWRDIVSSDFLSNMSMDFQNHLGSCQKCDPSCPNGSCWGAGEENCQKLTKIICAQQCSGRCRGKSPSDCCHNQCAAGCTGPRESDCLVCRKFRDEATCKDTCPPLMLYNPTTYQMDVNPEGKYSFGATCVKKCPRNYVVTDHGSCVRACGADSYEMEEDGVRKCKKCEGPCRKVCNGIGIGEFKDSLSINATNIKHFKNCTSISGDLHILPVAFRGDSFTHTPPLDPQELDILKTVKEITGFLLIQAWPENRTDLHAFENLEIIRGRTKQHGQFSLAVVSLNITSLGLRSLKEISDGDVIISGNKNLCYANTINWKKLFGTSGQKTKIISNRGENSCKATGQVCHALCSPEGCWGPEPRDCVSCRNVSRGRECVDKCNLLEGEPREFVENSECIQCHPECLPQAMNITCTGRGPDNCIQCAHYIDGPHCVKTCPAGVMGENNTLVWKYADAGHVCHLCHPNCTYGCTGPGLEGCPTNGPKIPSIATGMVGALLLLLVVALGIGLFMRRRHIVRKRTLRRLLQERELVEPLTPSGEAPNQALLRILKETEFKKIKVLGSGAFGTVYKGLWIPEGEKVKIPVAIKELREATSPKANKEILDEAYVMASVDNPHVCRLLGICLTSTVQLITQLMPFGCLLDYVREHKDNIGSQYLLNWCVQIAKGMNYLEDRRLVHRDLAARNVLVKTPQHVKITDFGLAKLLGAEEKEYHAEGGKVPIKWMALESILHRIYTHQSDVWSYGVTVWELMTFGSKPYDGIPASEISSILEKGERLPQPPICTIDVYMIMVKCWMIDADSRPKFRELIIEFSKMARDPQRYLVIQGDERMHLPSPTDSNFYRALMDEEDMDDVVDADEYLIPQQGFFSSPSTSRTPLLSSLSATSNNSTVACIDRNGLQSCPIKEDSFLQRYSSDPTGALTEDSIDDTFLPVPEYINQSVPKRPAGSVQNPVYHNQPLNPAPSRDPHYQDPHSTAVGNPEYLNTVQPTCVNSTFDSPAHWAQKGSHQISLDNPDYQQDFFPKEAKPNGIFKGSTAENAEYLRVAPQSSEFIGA
# Follistatin-related protein 3 (Homo sapiens), sequence (O95633 whole entry, looked up): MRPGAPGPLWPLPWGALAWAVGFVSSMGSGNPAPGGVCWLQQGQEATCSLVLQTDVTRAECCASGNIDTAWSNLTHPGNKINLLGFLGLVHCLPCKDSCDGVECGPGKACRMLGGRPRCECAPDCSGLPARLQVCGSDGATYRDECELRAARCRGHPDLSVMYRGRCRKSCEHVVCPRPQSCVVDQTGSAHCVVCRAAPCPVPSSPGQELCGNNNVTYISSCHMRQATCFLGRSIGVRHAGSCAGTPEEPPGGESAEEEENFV
# Torsin-1A-interacting protein 1 (Homo sapiens), sequence (Q5JTV8 whole entry, looked up): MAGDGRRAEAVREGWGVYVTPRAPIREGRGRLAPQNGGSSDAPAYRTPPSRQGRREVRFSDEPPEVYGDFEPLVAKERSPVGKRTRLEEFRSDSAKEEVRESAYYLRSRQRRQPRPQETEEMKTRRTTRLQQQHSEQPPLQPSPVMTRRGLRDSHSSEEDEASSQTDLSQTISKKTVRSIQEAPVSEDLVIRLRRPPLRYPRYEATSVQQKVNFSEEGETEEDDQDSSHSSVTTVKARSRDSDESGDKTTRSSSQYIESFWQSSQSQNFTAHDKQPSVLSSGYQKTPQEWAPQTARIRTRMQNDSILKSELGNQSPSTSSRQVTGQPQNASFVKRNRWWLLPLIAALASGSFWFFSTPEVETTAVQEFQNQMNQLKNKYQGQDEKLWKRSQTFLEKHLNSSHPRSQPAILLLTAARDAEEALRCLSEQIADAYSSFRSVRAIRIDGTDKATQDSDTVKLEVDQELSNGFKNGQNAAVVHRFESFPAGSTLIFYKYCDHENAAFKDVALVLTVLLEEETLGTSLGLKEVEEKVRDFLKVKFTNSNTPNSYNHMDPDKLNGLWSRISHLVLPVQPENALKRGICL
# Fibroblast growth factor 10 (Homo sapiens), sequence (O15520 whole entry, looked up): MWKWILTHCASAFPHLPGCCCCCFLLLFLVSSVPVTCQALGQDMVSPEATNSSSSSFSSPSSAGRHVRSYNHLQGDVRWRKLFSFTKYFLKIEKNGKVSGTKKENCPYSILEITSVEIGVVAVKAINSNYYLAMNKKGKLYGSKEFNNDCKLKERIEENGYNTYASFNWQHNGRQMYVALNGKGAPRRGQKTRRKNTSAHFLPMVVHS
# Dickkopf-related protein 1 (Homo sapiens), sequence (O94907 whole entry, looked up): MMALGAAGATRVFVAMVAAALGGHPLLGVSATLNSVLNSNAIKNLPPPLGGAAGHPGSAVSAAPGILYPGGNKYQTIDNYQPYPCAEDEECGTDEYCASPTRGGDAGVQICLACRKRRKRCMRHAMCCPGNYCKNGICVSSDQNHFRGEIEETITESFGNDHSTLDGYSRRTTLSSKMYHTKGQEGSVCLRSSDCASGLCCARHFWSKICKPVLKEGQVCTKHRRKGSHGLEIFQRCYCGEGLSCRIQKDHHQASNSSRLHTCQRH
# Left-right determination factor 2 (Homo sapiens), sequence (O00292 whole entry, looked up): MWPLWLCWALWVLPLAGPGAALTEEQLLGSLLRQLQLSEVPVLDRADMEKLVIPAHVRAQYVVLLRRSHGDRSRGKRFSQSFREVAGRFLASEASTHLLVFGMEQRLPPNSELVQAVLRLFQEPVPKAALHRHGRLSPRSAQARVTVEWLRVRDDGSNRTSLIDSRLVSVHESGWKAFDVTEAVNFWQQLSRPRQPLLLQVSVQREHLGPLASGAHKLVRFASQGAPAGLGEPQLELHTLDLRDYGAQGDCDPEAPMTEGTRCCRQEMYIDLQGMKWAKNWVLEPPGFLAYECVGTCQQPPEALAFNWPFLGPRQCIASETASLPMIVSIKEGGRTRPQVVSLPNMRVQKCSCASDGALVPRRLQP
SMILES,composite z-score [1],composite z-score [2],composite z-score [3],z-score [4],composite z-score [5],composite z-score [6],composite z-score [7],composite z-score [8],composite z-score [9],composite z-score [10],composite z-score [11],z-score [12],composite z-score [13],composite z-score [14],composite z-score [15],composite z-score [16],composite z-score [17],composite z-score [18],composite z-score [19],composite z-score [20]
Cc1ccc(N2C(=O)c3ccccc3[C@@H](C(=O)NCC(C)C)[C@@H]2c2ccc(CO)cc2)nc1,1.48,-0.244,0.544,0.337 (inactive),-0.617,-0.813,-1.26,-1.19,-0.52,0.244,-0.369,-0.216,-1.31,-0.617,-0.259,-0.176,-0.0709,-0.518,0.219,-0.688
COc1ccc([Si](C)(C)[C@H]2[C@H](CC(=O)N3Cc4ccccc4C[C@H]3CO)O[C@@]3(C(=O)N(Cc4cccc(I)c4)c4ccccc43)[C@@H]2C)cc1,0.391,-0.29,-0.162,-1.73 (inactive),1.15,0.346,1.4,1.36,1.57,1.76,0.276,-3.8,0.947,-0.551,1.49,-0.124,0.0815,-0.1,0.225,-0.0241
